# Experimental data reported in PubChem BioAssay (NCATS).
# Several values for one entry are separate records, joined by “and”; a condition that tells them apart may be missing. Equal entries are not always repeated. A number with no mark means an inactive call. Records with an inconclusive call do not appear. Activity calls are given as the source filed them. Unless noted, calls come from the whole dose curve; as a rule, active = well fitted inhibition curve with a large enough effect; inconclusive = small, poorly fitted or top-dose-only effect; inactive = flat fitted curve, though single readings scatter. Non-standard residues stand in square brackets, D forms with d. Residues, ends and D or L forms follow the SMILES beside them. Orn = NCCC[C@H](N)C(=O)O
# How the values were obtained:
# astro = control astrocytes; assay: Drug repurposing screens with cells derived from glioblastoma tumor samples (AID 1345199); settings: viability, ATP luminescence, 48 h; series mostly up to 45.9 µM; note: nearly all actives have a fitted effect of over 40% in size; note: potency is the fitted concentration of half-maximal effect; for activity, negative = cell killing: % is set by controls: 0 for no effect and ±100 for the full control effect
# In short: (§1)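 Primary testing used CD133+ neurospheres from four GBM patients, seven concentrations, 48 h exposure and ATP-based viability; confirmation added three slower-growing patient lines.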
# [1] = as above; settings: GBM patient neurospheres viability, ATP luminescence, 48 h
# In short: as §1
# [2] = target: Nuclear receptor subfamily 1 group I member 2 (Rattus norvegicus) (UniProt Q9R1A7); assay: qHTS assay for small molecule activators of the rat pregnane X receptor (rPXR) signaling pathway (AID 651751; call rule not given here; note: 0% is about no effect); settings: rPXR reporter cells, luciferase (One-Glo), 24 h
# Sequence of Nuclear receptor subfamily 1 group I member 2 (Rattus norvegicus) (Q9R1A7 whole entry, looked up): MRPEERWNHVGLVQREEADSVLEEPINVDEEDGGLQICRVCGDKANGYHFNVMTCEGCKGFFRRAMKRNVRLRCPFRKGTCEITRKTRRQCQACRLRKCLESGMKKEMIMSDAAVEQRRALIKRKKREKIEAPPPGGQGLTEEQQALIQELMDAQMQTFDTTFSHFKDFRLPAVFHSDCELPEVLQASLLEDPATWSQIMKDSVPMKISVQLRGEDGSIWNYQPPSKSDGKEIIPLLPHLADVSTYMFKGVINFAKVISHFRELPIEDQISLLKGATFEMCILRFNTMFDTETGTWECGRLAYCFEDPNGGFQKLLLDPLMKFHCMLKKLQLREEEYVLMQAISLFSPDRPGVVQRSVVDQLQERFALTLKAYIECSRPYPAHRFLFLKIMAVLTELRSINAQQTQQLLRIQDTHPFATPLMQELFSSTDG
# [3] = qHTS assay for small molecule activators of the human pregnane X receptor (PXR) signaling pathway (AID 720659; call rule not given here; note: 0% is about no effect)
# [4] = at 20 µM (top of the series), tumour line C
# [5] = at 45.9 µM (top of the series), tumour line B
# [6] = at 45.9 µM (top of the series), tumour line D
# [7] = at 46.1 µM (top of the series), tumour line C
# [8] = at 46 µM (top of the series), tumour line A
# [9] = at 21.2 µM (top of the series), tumour line B
# [10] = at 21.2 µM (top of the series), tumour line D
smiles,measurement,setting,value
COc1cc(-c2ccc(-[n+]3nc(-c4ccccc4)nn3-c3ccc([N+](=O)[O-])cc3)c(OC)c2)ccc1-[n+]1nc(-c2ccccc2)nn1-c1ccc([N+](=O)[O-])cc1,Potency,astro,3.55 µM (active)
CCCCCCCCCCCCCC[n+]1ccc(C)cc1,Potency,astro,3.16 µM (active)
Cc1cc(/C=C/c2ccc3cc(N(C)C)ccc3[n+]2C)c(C)n1-c1ccccc1,"activity, negative = cell killing",[1]; [4],-11.8%
same,Potency,astro,11.2 µM (active)
CCCCC(C)(O)C/C=C/[C@H]1[C@H](O)CC(=O)[C@@H]1CCCCCCC(=O)OC (stereo partly specified),"activity, negative = cell killing",[1]; [5],-29.2%
same,"activity, negative = cell killing",[1]; [6],-0.625%
same,"activity, negative = cell killing",[1]; [7],7.24%
same,Potency,astro,inactive
CCCCCCOc1ccc(C(=N)N(CCCC)CCCC)c2ccccc12,Potency,astro,17.8 µM (active)
CC[C@@H](C(=O)[C@@H](C)[C@@H](O)[C@H](C)CCc1ccc(C)c(O)c1C(=O)O)[C@H]1O[C@](CC)([C@H]2CC[C@](O)(CC)[C@H](C)O2)C[C@@H]1C,Potency,astro,7.08 µM (active)
O=C(Nc1cccc(C(F)(F)F)c1)c1cc(Br)cc(Br)c1O,Potency,astro,2.51 µM (active)
CC(C)C[C@@H]1NC(=O)[C@H](CCCN)NC(=O)[C@H](C(C)C)NC(=O)[C@@H]2CCCN2C(=O)[C@@H](Cc2ccccc2)NC(=O)[C@H](CC(C)C)NC(=O)[C@H](CCCN)NC(=O)[C@H](C(C)C)NC(=O)[C@@H]2CCCN2C(=O)[C@@H](Cc2ccccc2)NC1=O (cyclo(V[Orn]L[dF]PV[Orn]L[dF]P)),Potency,astro,3.98 µM (active)
CC[C@@]1(O)C(=O)OCc2c1cc1n(c2=O)Cc2cc3c([N+](=O)[O-])cccc3nc2-1,Potency,astro,1.26 µM (active)
CCCCC/C=C\C/C=C\CCCCCCCC(=O)O,"activity, negative = cell killing",[1]; [5],-6.32%
same,"activity, negative = cell killing",[1]; [6],-10.3%
same,"activity, negative = cell killing",[1]; [7],11.8%
same,Potency,astro,inactive
same,max response,[2],6.19% and -3.59%
same,outcome,[3],inactive
O=C1C(=O)c2ncccc2-c2cccnc21,Potency,astro,0.562 µM (active)
C=C[C@]1(C)C[C@@H](OC(=O)CSC(C)(C)CNC(=O)[C@H](N)C(C)C)[C@]2(C)[C@H](C)CC[C@]3(CCC(=O)[C@H]32)[C@@H](C)[C@@H]1O,Potency,astro,inactive
Nc1nc(N)c2nc(CNc3ccc(C(=O)N[C@@H](CCC(=O)O)C(=O)O)cc3)cnc2n1,"activity, negative = cell killing",[1]; [5],-5.27%
same,"activity, negative = cell killing",[1]; [6],12.1%
same,"activity, negative = cell killing",[1]; [8],-19.6%
same,Potency,astro,inactive
COC(=O)C1=C(C#N)NC(C)=C(C(=O)OC(C)C)C1c1cccc([N+](=O)[O-])c1 (stereo unspecified),"activity, negative = cell killing",[1]; [5],-5.18%
same,"activity, negative = cell killing",[1]; [6],-25.1%
same,Potency,[1]; tumour line A,14.1 µM (active)
same,Potency,astro,inactive
CO[C@H](C(=O)[C@@H](O)[C@@H](C)O)C1Cc2cc3cc(O[C@H]4C[C@@H](O[C@H]5C[C@@H](O)[C@H](O)[C@@H](C)O5)[C@@H](O)[C@@H](C)O4)c(C)c(O)c3c(O)c2C(=O)[C@H]1O[C@H]1C[C@@H](O[C@H]2C[C@@H](O[C@H]3C[C@](C)(O)[C@H](O)[C@@H](C)O3)[C@H](O)[C@@H](C)O2)[C@H](O)[C@@H](C)O1 (stereo partly specified),Potency,astro,0.112 µM (active)
CCN(CC)CCOc1ccc(-c2nc3cc(Cl)ccc3s2)cc1,Potency,astro,20 µM (active)
CCCCC(=O)OCC(=O)[C@]1(O)Cc2c(O)c3c(c(O)c2[C@@H](O[C@H]2C[C@H](NC(=O)C(F)(F)F)[C@H](O)[C@H](C)O2)C1)C(=O)c1c(OC)cccc1C3=O,Potency,astro,2.24 µM (active)
COC(C(=O)C(O)C(C)O)C1Cc2cc3cc(OC4CC(OC5CC(O)C(O)C(C)O5)C(O)C(C)O4)c(C)c(O)c3c(O)c2C(=O)C1OC1CC(OC2CC(OC3CC(C)(O)C(O)C(C)O3)C(O)C(C)O2)C(O)C(C)O1 (stereo unspecified),Potency,astro,0.355 µM (active)
CO[C@H]1C=CO[C@@]2(C)Oc3c(C)c(O)c4c(O)c(c5c(nc6cc(C)ccn65)c4c3C2=O)NC(=O)/C(C)=C\C=C[C@H](C)[C@H](O)[C@@H](C)[C@@H](O)[C@@H](C)[C@H](OC(C)=O)[C@@H]1C,"activity, negative = cell killing",[1]; [5],-10.2%
same,"activity, negative = cell killing",[1]; [6],-26.2%
same,"activity, negative = cell killing",[1]; [7],-2.47%
same,Potency,astro,inactive
CCOc1ccc(N=Nc2ccc(N)cc2N)cc1,Potency,astro,2.51 µM (active)
CC(C)=O,"activity, negative = cell killing",[1]; [5],-1.76%
same,"activity, negative = cell killing",[1]; [6],-10.6%
same,"activity, negative = cell killing",[1]; [7],-8.82%
same,Potency,astro,inactive
same,max response,[2],2.78%
same,outcome,[3],inactive
CC[C@@H](C(=O)O)[C@@H]1O[C@@H]([C@@H](C)[C@H](O)[C@H](C)C(=O)[C@H](CC)[C@H]2O[C@]3(C=C[C@@H](O)[C@]4(CC[C@@](C)([C@H]5CC[C@](O)(CC)[C@H](C)O5)O4)O3)[C@H](C)C[C@@H]2C)[C@@H](C)C[C@@H]1C,Potency,astro,0.794 µM (active)
CC1(C)C(C=C(Cl)Cl)C1C(=O)OCc1cccc(Oc2ccccc2)c1 (stereo unspecified),"activity, negative = cell killing",[1]; [5],-14.8%
same,"activity, negative = cell killing",[1]; [6],-15.5%
same,"activity, negative = cell killing",[1]; [7],6.86%
same,Potency,astro,inactive
O=C(O)C1CCCN1 (stereo unspecified),"activity, negative = cell killing",[1]; [5],-8.24%
same,"activity, negative = cell killing",[1]; [6],-1.47%
same,"activity, negative = cell killing",[1]; [7],-1.4%
same,Potency,astro,inactive
Cc1ccccc1,"activity, negative = cell killing",[1]; [5],6.08%
same,"activity, negative = cell killing",[1]; [6],-15.8%
same,"activity, negative = cell killing",[1]; [7],2.61%
same,Potency,astro,inactive
same,max response,[2],-1.25% and 0.145%
same,outcome,[3],inactive
CCCCC(CC)COC(=O)CC(C(=O)OCC(CC)CCCC)S(=O)(=O)O (stereo unspecified),"activity, negative = cell killing",[1]; [5],1.3%
same,"activity, negative = cell killing",[1]; [8],-17.3% and -22.7%
same,"activity, negative = cell killing",[1]; [7],-38.9%
same,Potency,astro,inactive
same,max response,[2],6.97%
O=CCCCC=O,"activity, negative = cell killing",[1]; [5],-2.9%
same,"activity, negative = cell killing",[1]; [6],-3.77%
same,"activity, negative = cell killing",[1]; [7],-3.46%
same,Potency,astro,inactive
same,max response,[2],2.91%
same,outcome,[3],inactive
CCNC(=O)[C@@H]1CCCN1C(=O)[C@H](CCCN=C(N)N)NC(=O)[C@H](CC(C)C)NC(=O)[C@@H](Cc1c[nH]c2ccccc12)NC(=O)[C@H](Cc1ccc(O)cc1)NC(=O)[C@H](CO)NC(=O)[C@H](Cc1c[nH]c2ccccc12)NC(=O)[C@H](Cc1cnc[nH]1)NC(=O)[C@@H]1CCC(=O)N1,Potency,astro,8.91 µM (active)
CC1(C)S[C@@H]2[C@H](NC(=O)C(N)c3ccccc3)C(=O)N2[C@H]1C(=O)OC1OC(=O)c2ccccc21 (stereo partly specified),"activity, negative = cell killing",[1]; [4],-5.29%
same,"activity, negative = cell killing",[1]; [9],-22.1%
same,"activity, negative = cell killing",[1]; [10],-10.3%
same,Potency,astro,inactive
COc1cc([C@@H]2c3cc4c(cc3[C@@H](O[C@@H]3O[C@@H]5CO[C@@H](C)O[C@H]5[C@H](O)[C@H]3O)[C@H]3COC(=O)[C@H]23)OCO4)cc(OC)c1O,"activity, negative = cell killing",[1]; [6],-20.4%
same,"activity, negative = cell killing",[1]; [7],-16.4%
same,Potency,astro,inactive
CC(C)(C)NC(=O)[C@@H]1C[C@@H]2CCCC[C@@H]2CN1C[C@@H](O)[C@H](Cc1ccccc1)NC(=O)[C@H](CC(N)=O)NC(=O)c1ccc2ccccc2n1,"activity, negative = cell killing",[1]; [7],7.54%
same,Potency,[1]; tumour line A,4.47 µM (active)
same,Potency,astro,inactive
C#C[C@]1(O)CC[C@H]2[C@@H]3CCC4=CCCC[C@@H]4[C@H]3C(=C)C[C@@]21CC,Potency,astro,35.5 µM (active)
COc1ccc(CCNC[C@H](O)c2ccc(O)cc2)cc1OC,"activity, negative = cell killing",[1]; [5],-3.8%
same,"activity, negative = cell killing",[1]; [6],-0.958%
same,"activity, negative = cell killing",[1]; [7],-0.44%
same,Potency,astro,inactive
CCCCCCCCCCCC[n+]1ccc2ccccc2c1,Potency,astro,5.01 µM (active)
CCCCCCCC/C=C\CCCCCCCC(=O)O,"activity, negative = cell killing",[1]; [5],3.38%
same,"activity, negative = cell killing",[1]; [6],-14.1%
same,"activity, negative = cell killing",[1]; [7],14.2%
same,max response,[2],0.673% and 2.82%
same,outcome,[3],inactive
CCC(=O)OCC(=O)[C@@]1(OC(=O)CC)[C@H](C)C[C@H]2[C@H]3[C@H]([C@@H](O)C[C@@]21C)[C@@]1(C)C=CC(=O)C=C1C[C@H]3Cl,"activity, negative = cell killing",[1]; [4],-8.97%
same,"activity, negative = cell killing",[1]; [9],-7.29%
same,"activity, negative = cell killing",[1]; [10],-17.3%
same,Potency,astro,inactive
